Measured values from PubChem BioAssay (NCATS).
Where “and” joins values, the source holds several entries; their conditions need not be identical. Equal entries are not always repeated. Records with an inconclusive call do not appear. Calls of active or inactive are those of the source. Unless noted, calls come from the whole dose curve; as a rule, active = well fitted curve in the direction sought with a large enough effect; inconclusive = small, poorly fitted or top-dose-only effect, or another doubt; inactive = no such curve, though single readings can be large; an effect the other way counts as inactive or inconclusive.

Columns and labels:
[1] = Cell Viability - MRC5 (AID 434; calls by dose curve;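 note: potency is the fitted concentration of half-maximal effect; cells exposed to compound for 40 hours at 37 °C; potency reflects cytotoxicity seen as loss of intracellular ATP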); conditions: MRC5 lung fibroblast viability, qHTS
Outline: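 ATP luminescence read-out (CellTiter-Glo, 20 min RT) after 40 hr, 37 °C compound exposure of 1500 MRC5 cells/well. Data normalized to DMSO (basal) and 100 uM tamoxifen (100% inhibition); AC50 from standard Hill equation.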

[2] = Cell Viability - HUV-EC-C (AID 542); conditions: HUV-EC-C endothelial cell viability, qHTS; series mostly up to 92.2 µM;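 note: cells exposed to compound for 40 hours; % is set by controls: 0 for no effect and ±100 for the full control effect; nearly all actives have a fitted effect of over 35% in size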
Outline: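 CellTiter-Glo luminescence measured ATP loss in HUV-EC-C cells (1000/well) after 40 hr compound exposure at 37 °C, in complete culture medium. Concentration-response data were Hill-fitted to give AC50.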

[3] = Cellular Toxicity (caspase-3) HepG2 (AID 654); conditions: HepG2 caspase-3 activation, luminescence; series mostly up to 92.2 µM;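 note: cells exposed to compound for 16 hours before reading; 0% = DMSO alone and 100% = caspase signal from 100 µM tamoxifen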
Outline: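 Caspase 3/7 activation is measured as a luminescence increase (aminoluciferin substrate) after 16 h compound exposure of human hepatocarcinoma HepG2 cells. AC50 values are Hill fits, scaled between DMSO baseline and 100 uM tamoxifen stimulation.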

[4] = Cellular Toxicity (caspase-3) HUV-EC-C (AID 656); conditions: HUV-EC-C cells, caspase-3 activation (apoptosis); series mostly up to 92.2 µM
Outline: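 Concentration-dependent caspase 3/7 induction was assessed in HUV-EC-C cells exposed for 16 hours. Data scaled between DMSO and tamoxifen (100 uM) controls.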

[5] = Cellular Toxicity (caspase-3) MRC-5 (AID 659); conditions: MRC-5 cells, luminescence, normalized: DMSO 0%, 10 µM staurosporine 100%; series mostly up to 91.7 µM
Outline: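 MRC-5 fibroblasts, 1500/well; 16 h cpd, 37 °C; Caspase-Glo 3/7, 1 h RT; lumi read. Norm: DMSO = 0%, 10 uM staurosporine = 100%. Hill-fit AC50 from qHTS conc-response.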

[6] = Cellular Toxicity (caspase-3) SK-N-SH (AID 661); conditions: SK-N-SH caspase-3 activation, qHTS, DMSO as zero, staurosporine as full; series mostly up to 91.7 µM
Outline: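 Caspase 3/7 activation was read by luminogenic substrate cleavage after 16 hour treatment of SK-N-SH cells. Signal was scaled between DMSO and 10 uM staurosporine, and concentration-response data were fitted with the Hill equation for AC50.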

[7] = Cellular Toxicity (caspase-3) Hek293 (AID 664); conditions: HEK293 caspase-3 activation, DMSO = 0%, 100 µM tamoxifen = 100%; at 92.2 µM (top of the series);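 note: cells exposed to compound for 16 h at 37 °C before readout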
Outline: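 Concentration-response qHTS: caspase 3/7 activation measured by luminescent aminoluciferin substrate cleavage after 16 h compound exposure of Hek 293 cells. AC50 from Hill equation, with DMSO as basal and 100 uM tamoxifen as 100%.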

[8] = Cellular Toxicity (caspase-3) N2a (AID 665); conditions: N2a cells, luminescence, normalized: DMSO 0%, 10 µM staurosporine 100%; series mostly up to 92.2 µM;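 note: compound exposure lasted 16 h at 37 °C before readout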
Outline: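 Caspase-3/7 activation measured as luminescence from Caspase-Glo reagent (1 h, room temperature) after 16 h compound exposure of mouse N2a cells. AC50 values from Hill-equation concentration-response, scaled between DMSO and 10 uM staurosporine.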

[9] = Cellular Toxicity (caspase-3) NIH 3T3 (AID 666); conditions: NIH 3T3 caspase-3 activation, apoptosis/toxicity, 0% DMSO, 100% is 100 µM tamoxifen; series mostly up to 92.2 µM;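 note: 0% = DMSO basal and 100% = 100 µM tamoxifen stimulation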
Outline: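 Caspase-Glo 3/7 luminescence reported caspase activation in 1000 NIH 3T3 cells/well after 16 h compound exposure at 37 C. DMSO set basal and 100 uM tamoxifen set 100% stimulation; concentration-response modeled with the Hill equation for AC50.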

[10] = Cellular Toxicity (caspase-3) Renal Proximal Tubule (AID 667); conditions: renal proximal tubule cells, primary cells freshly taken from rat; Potency: caspase-3 activation; series mostly up to 91.7 µM;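 note: cells exposed to compound for 16 hours at 37 °C before detection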
Outline: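 Caspase-Glo 3/7 read-out, rat primary kidney proximal tubule cells. Compound exposure 16 h, 37 °C; detection after 1 h at RT. Activity scaled to DMSO and 10 uM staurosporine.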

[11] = MultiTox-Fluor Cytotoxicity Assay - LYMP1-001 - Dead Cells (AID 946); conditions: LYMP1-001 lymphoblastoid cells, dead-cell protease fluorescence; series mostly up to 92.2 µM;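 note: 0% = DMSO and 100% = tetraoctylammonium bromide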
Outline: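 LYMP1-001 lymphoblastoid cells (2500/well) treated 16 h at 37 C. Dead-cell protease cleavage of bis-AAF-R110 read at Ex/Em 485/520. Normalized to DMSO and 15 uM tetraoctylammonium bromide; AC50 from Hill fits.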

[12] = MultiTox-Fluor Cytotoxicity Assay - LYMP1-003 - Dead Cells (AID 961); conditions: LYMP1-003 lymphoblastoid cells, dead-cell protease fluorescence; series mostly up to 92.2 µM;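 note: 0% = DMSO and 100% = tetraoctylammonium bromide; nearly all actives have a fitted effect of over 70% in size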
Outline: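 LYMP1-003 human lymphoblastoid cells (2500/well) exposed to compound 16 h at 37 C in complete medium; dead-cell protease read with bis-AAF-R110 fluorescence (Ex/Em 485/520) after 60 min at room temperature. Normalized to DMSO and 15 uM tetraoctylammonium bromide; AC50 from Hill fit.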

[13] = MultiTox-Fluor Cytotoxicity Assay - LYMP1-003 - Live Cells (AID 962); conditions: LYMP1-003 lymphoblastoid cells, MultiTox-Fluor live-cell protease fluorescence; series mostly up to 92.2 µM;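 note: 0% = DMSO only and full loss = 92 µM tetraoctylammonium bromide; cytotoxic hits lower the live-cell protease signal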
Outline: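 Live-cell protease activity (GF-AFC substrate, 405/510 nm, 60 min at room temperature) after 16 h, 37 C compound exposure of human lymphoblastoid LYMP1-003 cells; concentration-response fitted to the Hill equation for AC50.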

[14] = Cell Viability - LYMP1-003 - Assay at 24 hr (AID 963); conditions: LYMP1-003 lymphoblastoid cell viability; series mostly up to 92.2 µM;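 note: plate controls were DMSO only for no effect and tetraoctylammonium bromide positive control for full effect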
Outline: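 Concentration-response qHTS: ATP loss measured by CellTiter-Glo luminescence after 24 h compound exposure at 37 C. Cells were LYMP1-003 human lymphoblastoid, 2500 per well. AC50 derived via standard Hill equation modeling.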

[15] = Cell Viability - LYMP1-002 - Assay at 24 hr (AID 993); conditions: LYMP1-002 lymphoblastoid cells viability; series mostly up to 92.2 µM; note: % is set by controls: 0 for no effect and ±100 for the full control effect
Outline: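 qHTS cytotoxicity at 24 h: CellTiter-Glo ATP luminescence in lymphoblastoid line LYMP1-002 incubated with compound at 37 °C. Concentration-response modeled with the Hill equation for AC50; tetraoctylammonium bromide served as positive control.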

[16] = qHTS Assay for Identification of Small Molecule Inducers of Hypoxia Response (AID 2120; active = well fitted curve in the direction sought with a large enough effect in the signal ratio, with a control signal flat, not every such curve was filed as active; the % refers to the signal ratio; note: 0% is about no effect); conditions: hypoxia response reporter cells, beta-lactamase ratio readout; series mostly up to 104 µM
Outline: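 Reporter induction read as the CCF4 blue/green (460nm/530nm) emission ratio after 2.5 h dye loading at room temperature. ME-180 HRE-beta-lactamase cells received titrated compounds for 17 h at 37 degrees Celsius; AC50 values derived.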

[17] = molecular target: Peroxisome proliferator-activated receptor alpha (Homo sapiens) (UniProt Q07869); test: qHTS assay for small molecule agonists of the peroxisome proliferator-activated receptor alpha (PPARalpha) signaling pathway (AID 651778); conditions: PathHunter PPARalpha complementation, chemiluminescence, 6 h; max response: active compounds read high; note: % of control where 0% means no effect
Outline: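 Enzyme-fragment complementation assay in which ligand-bound PPARalpha translocates and forms an active enzyme that generates chemiluminescence. Cells were plated overnight, exposed to compound for 6 hr at 37 C, and then given detection reagent for 60 min at room temperature.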

[18] = qHTS assay for small molecule agonists of the antioxidant response element (ARE) signaling pathway measured by Nrf2-dependant transcriptional activity - cell viability counter screen (AID 720653; active = well fitted curve in the direction sought with a large enough effect in the repeat runs; an effect the other way counts as inactive or inconclusive; note: % is set by controls: 0 for no effect and ±100 for the full control effect); conditions: ARE-bla HepG2 viability, CellTiter-Glo ATP luminescence, 16 h; max response: active compounds read low
Outline: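 ARE-bla HepG2 cells treated with compounds for 16 h at 37C; this counter screen measures viability as intracellular ATP by CellTiter-Glo luminescence after 30 min at room temperature.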

[19] = qHTS assay for cell viability of HEK293 cells (AID 743288); conditions: ATP luminescence (CellTiter-Glo), 18 h; max response: active compounds read low; note: % is set by controls: 0 for no effect and ±100 for the full control effect; nearly all actives have a fitted effect of over 50% in size
Outline: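 HEK293, 18 h, 37 C, ATP luminescence. Cells at 2,000/well were allowed at least 5 h to settle before dosing; CellTiter-Glo developed 30 min at RT.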

[20] = qHTS assay for cell viability of the p53RE-bla HCT-116 cell line (AID 743292); conditions: p53RE-bla HCT-116 viability, ATP luminescence, 16 h; series mostly up to 95 µM; note: % is set by controls: 0 for no effect and ±100 for the full control effect; nearly all actives have a fitted effect of over 55% in size
Outline: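 ATP-based luminescence, 16 h compound exposure at 37 C, p53RE-bla HCT-116 cells at 4,000/well.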

Chain of Peroxisome proliferator-activated receptor alpha (Homo sapiens) (Q07869 whole entry, looked up, the tested form may be a part): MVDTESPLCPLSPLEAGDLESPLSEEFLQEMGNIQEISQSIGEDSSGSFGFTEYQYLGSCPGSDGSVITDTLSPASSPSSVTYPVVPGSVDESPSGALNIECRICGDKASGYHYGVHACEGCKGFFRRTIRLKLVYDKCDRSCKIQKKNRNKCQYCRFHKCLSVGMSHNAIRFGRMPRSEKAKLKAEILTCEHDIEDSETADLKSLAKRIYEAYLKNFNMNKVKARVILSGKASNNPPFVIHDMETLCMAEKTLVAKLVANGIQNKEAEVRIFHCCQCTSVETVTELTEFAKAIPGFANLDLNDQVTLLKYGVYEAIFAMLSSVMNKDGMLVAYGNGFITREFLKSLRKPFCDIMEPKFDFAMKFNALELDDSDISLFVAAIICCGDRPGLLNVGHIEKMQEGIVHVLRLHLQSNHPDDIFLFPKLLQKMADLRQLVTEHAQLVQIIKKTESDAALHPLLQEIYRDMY

CCC(Cl)CC(Cl)C(Cl)C(Cl)C(Cl)C(C)Cl (stereo not given)
inactive: Potency [1] > 92 µM | Potency [2] | Potency [3] | Potency [4] | outcome [5] | outcome [6] | caspase-3 activation [7] 5.41% | outcome [8] | outcome [9] | Potency [10] | Potency [11] | Potency [12] | Potency [13] | Potency [14] | Potency [15] | Potency [16] | max response [17] -3.58% | max response [18] -9.68% | max response [19] 0.239% | Potency [20]

Cc1c(N)cccc1Cl
inactive: Potency [1] > 92 µM | Potency [2] | Potency [3] | Potency [4] | outcome [5] | outcome [6] | caspase-3 activation [7] 0.378% | outcome [8] | outcome [9] | Potency [10] | Potency [11] | Potency [12] | Potency [13] | Potency [14] | Potency [15] | Potency [16] | max response [17] -2.61% | max response [18] -6.28% | max response [19] 0.674% | Potency [20]

Cc1ccc(N)cc1[N+](=O)[O-]
inactive: Potency [1] > 92 µM | Potency [2] | Potency [3] | Potency [4] | outcome [5] | outcome [6] | caspase-3 activation [7] -1.57% | outcome [8] | outcome [9] | Potency [10] | Potency [11] | Potency [12] | Potency [13] | Potency [14] | Potency [15] | Potency [16] | max response [17] -0.223% | max response [18] -10.7% | max response [19] 4.69% | Potency [20]

c1c[nH]cn1
inactive: Potency [1] > 92 µM | Potency [2] | Potency [3] | Potency [4] | outcome [5] | outcome [6] | caspase-3 activation [7] -0.608% | outcome [8] | outcome [9] | Potency [10] | Potency [11] | Potency [12] | Potency [13] | Potency [14] | Potency [15] | Potency [16] | max response [17] -0.778% | max response [18] -2.06% | max response [19] -0.708% | Potency [20]

C/C(Cl)=C/CCl
inactive: Potency [1] > 92 µM | Potency [2] | Potency [3] | Potency [4] | outcome [5] | outcome [6] | caspase-3 activation [7] -0.884% | outcome [8] | outcome [9] | Potency [10] | Potency [11] | Potency [12] | Potency [13] | Potency [14] | Potency [15] | Potency [16] | max response [17] -4.68% | max response [18] 5.48% | max response [19] -11.4% | Potency [20]

OCC(CBr)(CBr)CBr
inactive: Potency [1] > 92 µM | Potency [2] | Potency [3] | Potency [4] | outcome [5] | outcome [6] | caspase-3 activation [7] 0.713% | outcome [8] | outcome [9] | Potency [10] | Potency [11] | Potency [12] | Potency [13] | Potency [14] | Potency [15] | Potency [16] | max response [17] 1.63% | max response [18] -12.4% | max response [19] -19.9% | Potency [20]

CC(C)COC(=O)COc1cc(Cl)c(Cl)cc1Cl
inactive: Potency [1] > 92 µM | Potency [2] | Potency [3] | Potency [4] | outcome [5] | outcome [6] | caspase-3 activation [7] 3.66% | outcome [8] | outcome [9] | Potency [10] | Potency [11] | Potency [12] | Potency [13] | Potency [14] | Potency [15] | Potency [16] | max response [17] 9.61% | max response [18] 7.92% | max response [19] 6.88% | Potency [20]

CCCCNCC
inactive: Potency [1] > 92 µM | Potency [2] | Potency [3] | Potency [4] | outcome [5] | outcome [6] | caspase-3 activation [7] -0.76% | outcome [8] | outcome [9] | Potency [10] | Potency [11] | Potency [12] | Potency [13] | Potency [14] | Potency [15] | Potency [16] | max response [17] -6.73% | max response [18] 3.95% | max response [19] -3.61% | Potency [20]

CC(=O)c1ccc(Cl)c(Cl)c1Cl
inactive: Potency [1] > 92 µM | Potency [2] | Potency [3] | Potency [4] | outcome [5] | outcome [6] | caspase-3 activation [7] 0.887% | outcome [8] | outcome [9] | Potency [10] | Potency [11] | Potency [12] | Potency [13] | Potency [14] | Potency [15] | Potency [16] | max response [17] -0.114% | max response [18] 4.27% | max response [19] 4.03% | Potency [20]

Nc1cc([N+](=O)[O-])ccc1O
inactive: Potency [1] > 92 µM | Potency [2] | Potency [3] | Potency [4] | outcome [5] | outcome [6] | caspase-3 activation [7] -0.467% | outcome [8] | outcome [9] | Potency [10] | Potency [11] | Potency [12] | Potency [13] | Potency [14] | Potency [15] | Potency [16] | max response [17] -13.4% and -8.79% | max response [18] -7.79% and -12.9% | max response [19] 11.2% and -4.43% | Potency [20]

CCCCC(CC)COC(=O)COc1ccc(Cl)cc1Cl (stereo not given)
inactive: Potency [1] > 92 µM | Potency [2] | Potency [3] | Potency [4] | outcome [5] | outcome [6] | caspase-3 activation [7] 1.58% | outcome [8] | outcome [9] | Potency [10] | Potency [11] | Potency [12] | Potency [13] | Potency [14] | Potency [15] | Potency [16] | max response [17] -1.4% and -1.03% | max response [18] -8.61% and -1.82% | max response [19] -3.29% and 2.38% | Potency [20]
